Screening results (PubChem)
Only some compounds are listed: those with a hit (about 7.5% of all), similar ones and a draw of the others.
SMN2 splice up – enhancers of SMN2 splice variant expression. 210,000 compounds, 2.8% hits. HEK293 SMN2-luciferase splicing reporter, luminescence, 30-36 h. Potency, µM (series often up to 46.1 µM), for the others: at the highest dose activity change, positive = activation, usual class: activators; further: % of control where 0% means no effect; nearly all actives have a fitted effect of over 55% in size
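qHTS luciferase splicing reporter: luminescence rises when SMN2 exon 7 is included in transfected HEK293 cells. Compound exposure lasted 30-36 h at 37C, with 4.5 mM final sodium butyrate as control, followed by a ONE-Glo read.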
Rab9 promoter act – activators of Rab9 promoter | Huh7 Rab9 promoter-luciferase reporter, luminescence, 24 h | Potency, µM (top dose mostly 9.22 µM), for the others: top-dose activation, negative = inhibition, actives largely listed as activators | AID 485297 | 320,000 compounds, 2.8% hits; further: % of control where 0% means no effect; nearly all actives have a fitted effect of over 60% in size
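Huh7 cells stably carrying a Rab9 promoter-luciferase reporter, 1500 cells per well in OP-MEM I with 10% FBS, treated with compound 24 hours at 37C. Luciferase activity read by luminescence after 10 minutes with Amplite reagent.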
ELG1 genotox – inducers of genotoxicity in HEK293T ELG1-luciferase cells; HEK293T ELG1-luciferase reporter, luminescence, 16 h; Potency, µM (highest dose often 46 µM), for inactives: at the highest dose activity change, positive = activation, actives largely listed as activators; 330,000 compounds, 1.3% hits; further: % of control where 0% means no effect; nearly all actives have a fitted effect of over 60% in size
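Genotoxicity was scored as increased ELG1-luciferase reporter signal, measured by ONE-Glo luminescence (30 min, room temperature). Compound or vehicle exposure of the HEK293T reporter cells lasted 16 hr at 37°C.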
Luc counter – blocks Kinase-Glo luciferase, a counter-screen artifact; Potency, µM (titrated, usually from 38.3 µM), inactives show top-dose activity change, negative = inhibition, usual class: inhibitors; Kinase-Glo luciferase, ATP luminescence, 8 min; Q27757; 200,000 compounds, 0.28% hits; further: on the % scale 0 is the no-effect control and ±100 the full control effect; nearly all actives have a fitted effect of over 60% in size
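Compounds were added to a substrate mix at pH 7.2 (50 mM imidazole, 10 uM ATP, within the enzyme's linear range), followed by Kinase-Glo detection reagent; luminescence was measured after 8 minutes at ambient temperature.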
FLuc modulator – firefly luciferase modulation, counter-screen for miR-21 project; P08659; purified FLuc, Km substrates, luminescence inhibition; Potency, µM (doses to about 57.5 µM), inactives show at the highest dose activity change, negative = inhibition, actives largely listed as inhibitors; 360,000 compounds, 6.9% hits; AID 588342;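 further: plate controls were vehicle for no effect and reference inhibitor for full effect; nearly all actives have a fitted effect of over 55% in size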
Target sequence (P08659 whole entry, looked up): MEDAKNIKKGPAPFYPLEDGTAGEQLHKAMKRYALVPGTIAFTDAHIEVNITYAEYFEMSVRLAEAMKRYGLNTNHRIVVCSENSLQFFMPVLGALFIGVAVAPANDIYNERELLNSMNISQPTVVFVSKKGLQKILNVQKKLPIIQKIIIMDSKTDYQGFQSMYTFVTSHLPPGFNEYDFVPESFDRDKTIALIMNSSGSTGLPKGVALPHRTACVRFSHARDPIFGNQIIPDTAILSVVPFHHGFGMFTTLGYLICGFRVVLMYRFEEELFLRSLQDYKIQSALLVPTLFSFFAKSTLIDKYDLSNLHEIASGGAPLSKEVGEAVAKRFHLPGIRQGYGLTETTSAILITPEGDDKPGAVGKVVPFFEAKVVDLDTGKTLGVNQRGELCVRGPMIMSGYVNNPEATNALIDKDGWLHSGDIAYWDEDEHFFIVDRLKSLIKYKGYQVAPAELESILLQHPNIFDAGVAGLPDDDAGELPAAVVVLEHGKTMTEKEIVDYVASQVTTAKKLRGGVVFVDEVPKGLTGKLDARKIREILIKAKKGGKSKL
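Biochemical qHTS of compounds, final roughly 60 µM downward over six points, against 10 nM purified firefly luciferase using Km concentrations of substrates (10 uM D-luciferin, 10 uM ATP) in Tris acetate pH 7.5 buffer; luminescence output.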
NPC1 promoter act – activators of NPC1 promoter | AID 485313 | Potency, µM (highest dose often 9.22 µM), for the others: at the top dose activation, actives largely listed as activators | 320,000 compounds, 2.4% hits | Huh7 NPC1 promoter luciferase reporter, 24 h; further: % of control where 0% means no effect; nearly all actives have a fitted effect of over 60% in size
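Stably transfected Huh7 (NPC1 promoter→luciferase), 1500 cells/well in Opti-MEM + 10% FBS, 2 h settle, then compound 24 h at 37 °C. Luminescence after 10 min with Amplite reagent.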
The depositor's hits bear a star; ? = inconclusive; nt = no result shown; [ ] = another dose, or the depositor's remark. The call rests on the fitted dose curve; in most records, active means well fitted curve in the direction sought with a large enough effect; inconclusive means small, poorly fitted or top-dose-only effect, or another doubt; inactive means no such curve, though single readings can be large; an effect the other way counts as inactive or inconclusive. Potency means the concentration at half of the fitted maximal effect.

SMILES | SMN2 splice up | Rab9 promoter act | ELG1 genotox | Luc counter | FLuc modulator | NPC1 promoter act
CCOn1c(=O)c(-c2cc3ccccc3o2)[n+]([O-])c2ccccc21 | 15.8µM* | 2.82µM* | ? | -1.0% | ? | 3.55µM*
O=C(Nc1ccc(S(=O)(=O)N2CCCC2)cc1)C1CC(=O)N(c2ccc(F)cc2)C1 (stereo unspecified) | nt | -3.2% | 0.4% | nt | -0.1% | 2.3%
O=C(c1ccccc1)c1ccc2nc(-c3ccc(NC(=O)c4ccccc4F)cc3)[nH]c2c1 | -18.3% | 15.4% | ? | -2.7% | -19.8% | 2.9%
O=C(COc1ccc(F)cc1)Nc1nccs1 | 11.2µM* | 1µM* | ? | ? | 7.57µM* | 2µM*
COc1ccc(CNC(=O)COC(=O)c2ccc(F)c(S(=O)(=O)N3CCOCC3)c2)cc1 | nt | nt | -1.7% | nt | nt | nt
Nc1ccc2c(c1)C(=O)N(CC1CCCO1)C2=O (stereo unspecified) | 1.5% | -1.0% | 12.1% | 0.4% | -12.0% | 6.5%
O=C(CCC(=O)c1cccs1)NC(c1ccccc1)c1ccccc1 | -9.2% | -2.0% | 0.6% | -0.6% | 0.0% | -0.7%
COc1ccc(N2C(=O)C(Cl)=C(Nc3ccccc3OC)C2=O)cc1 | -32.7% | -7.0% | 0.6% | 3.0% | 23.9µM* | 2.1%
COc1ccccc1-c1nnc(NC(C)=O)s1 | 25.1µM* | ? | ? | -7.0% | 6.75µM* | ?
COC(=O)COc1ccc2c(c1)O/C(=C\c1cccc([N+](=O)[O-])c1)C2=O | nt | 7.1% | 1.7% | nt | -7.5% | -2.9%
COc1cccc2sc(Nc3nc(-c4cc5ccccc5oc4=O)cs3)nc12 | -8.2% | -19.1% | 6.3% | -0.4% | ? | -26.5%
O=C1CN(C(=O)COc2ccc(Br)cc2)c2ccccc2N1 | nt | -3.7% | -1.3% | 0.2% | -1.9% | -5.9%
CC1CCc2nc3sc4c(c3c(N)c2C1)CCCC4 (stereo unspecified) | ? | 25.3% | 2.7% | -4.4% | 3.79µM* | ?
Cc1cc(N2CCOCC2)nc2ccc(NC(=O)CCC(=O)N3CCCCC3)cc12 | 8.91µM* | 3.98µM* | ? | -0.3% | ? | ?
CCn1cc(C(=O)NCCc2ccc(OC)c(OC)c2)c(=O)c2cc(S(=O)(=O)N3CCc4ccccc4C3)ccc21 | 4.2% | nt | nt | nt | -4.3% | nt
Clc1ccc(C2=NOC(c3nnc(-c4ccccc4)o3)C2)cc1 (stereo unspecified) | nt | -2.5% | 5.3% | nt | 3.2% | -3.5%
Cc1cc2ncn(CCOc3ccccc3)c2cc1C | -2.2% | 3.55µM* | ? | -2.7% | 16.9µM* | ?
Cc1ccccc1Oc1nc2c(c(=O)n(C)c(=O)n2C)n1Cc1ccc(Br)cc1 | 0.5% | nt | nt | nt | -5.9% | nt
O=C(CCC1N=C2c3ccccc3N=C(SCc3ccc(Cl)cc3)N2C1=O)N1CCN(c2ccccc2)CC1 (stereo unspecified) | -2.7% | nt | nt | nt | 5.1% | nt
CCn1c(C(=O)NCCc2ccc(OC)c(OC)c2)cc2sc(Cl)cc21 | -42.9% | nt | nt | nt | ? | nt
O=C1c2nc3cc(-c4ccccc4)[nH]n3c(=O)c2CN1Cc1ccccc1 | nt | -3.3% | 0.2% | nt | -9.1% | -1.6%
O=C(O)c1cccc(NC(=O)c2ccc(CN3C(=O)c4ccccc4C3=O)cc2)c1 | nt | 7.8% | 0.1% | nt | 12µM* | 1.9%
Cc1ccc(OCC(=O)N/N=C/C=C/c2ccco2)cc1 | -0.6% | -4.9% | -0.5% | 0.5% | 19µM* | -2.2%
Clc1ccc(/C=N/Nc2ncnc3ccccc23)cc1Cl | ? | 3.98µM* | ? | 3.9% | 8.49µM* | ?
COc1cc(CNc2ncn[nH]2)ccc1OCc1cccc(C)c1 | nt | ? | ? | 1.8% | 19µM* | ?
SMILES | SMN2 splice up | Rab9 promoter act | ELG1 genotox | Luc counter | FLuc modulator | NPC1 promoter act
COc1ccc(NC(=O)CC2C(=O)N(c3cccc(OC)c3)C(=O)N2CCC2=CCCCC2)cc1 (stereo unspecified) | -29.6% | nt | nt | nt | 1.7% | nt
O=C(c1ccc2c(c1)OCCO2)N1CCCC(CNS(=O)(=O)c2cccs2)C1 (stereo unspecified) | nt | -2.4% | -1.2% | 1.7% | -3.0% | -3.2%
CC(NC(=O)c1ccc2c(c1)N(Cc1ccc(Cl)cc1)C(=O)c1ccccc1S2=O)c1ccccc1 (stereo unspecified) | 5.6% | nt | nt | nt | -3.4% | nt
COc1cccc(CNC(=O)c2ccc(C3SCCS3)cc2)c1 | nt | 5.8% | 17.3% | nt | 16.9µM* | 4.5%
O=C(O)c1cc(-c2c[nH]c3ccccc23)nc2cc3ccccc3cc12 | nt | 25.3% | 17.4% | nt | 0.675µM* | 27.5%
COc1ccc(C2CC(c3ccccc3)=NN2C(=O)COC(=O)c2nc3nccc(C)n3n2)cc1 (stereo unspecified) | 3.1% | 0.4% | 6.8% | 2.6% | 5.5% | 0.7%
Cc1ccc(NC(=O)c2cccc3cccnc23)cc1 | nt | 1.58µM* | ? | nt | 5.36µM* | 2.51µM*
Cc1cccc(C)c1-n1c(C)cc(/C=N/NC(=O)CSc2ncccn2)c1C | -4.9%[1.84 µM] | -1.8% | 8.8% | 0.9% | ? | 2.4%
CCOc1ccc(C(=O)NCC(=O)OCC(=O)Nc2ccc(C)c(S(=O)(=O)N(C)C)c2)cc1 | 1.3% | -2.6% | 1.8% | 5.5% | 4.78µM* | -2.9%
O=c1[nH]c2ccc(NCc3ccc(-c4ccccc4F)o3)cc2[nH]1 | nt | nt | nt | nt | -1.4% | nt
CCSc1ncc(/C=N/Nc2ccccc2)n1C | 14.1µM* | ? | 18.4% | 4.0% | 19µM* | ?
COc1ccc(/C=C/C(=O)Oc2ccc(/C=N/NC(=O)COc3c(C)cccc3C)cc2)cc1 | ? | -7.1% | 21.3% | 0.5% | 0.2% | -1.5%
Cc1ccc2oc(C(=O)NCCC3CCCCO3)c(C)c2c1 (stereo unspecified) | nt | 0.447µM* | 3.66µM* | nt | 2.69µM* | 0.562µM*
Clc1ccc(-n2ncc3c(NCc4cccnc4)ncnc32)cc1Cl | nt | 1.12µM* | ? | nt | 1.07µM* | 0.501µM*
O=C(NCc1ccccc1)c1c[nH]c2ccccc2c1=O | nt | 6.7% | -6.1% | nt | 3.3% | -2.4%
CCOc1ccc(C(=O)NCC(=O)OCC(=O)Nc2ccccc2OCC)cc1 | 2.4% | -2.8% | 1.3% | -0.3% | 23.9µM* | 1.2%
COc1ccc(NC(=O)CSc2oc(-c3ccc(F)cc3)nc2S(=O)(=O)c2ccc(C)cc2)c(OC)c1 | -5.3% | nt | nt | nt | -1.6% | nt
